Experiment [1] can be described thus: BSK_3C_VCAM1: BioMAP Diversity Plus: 3C Assay for Vascular cell adhesion molecule 1 (VCAM1) Biomarker Activity (AID 2282999). To be noted: BioMAP 3C HUVEC, VCAM1 ELISA, cytokine-stimulated; actives raise or lower the signal. An outline of the steps:
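HUVEC primary cells, 24 h compound exposure; VCAM-1 by ELISA; gain/loss of signal fitted bidirectionally vs DMSO baseline.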
(In general: In an ELISA, binding on a coated surface is turned into a signal by an enzyme label.)

Experiment [2] is described as follows: BSK_4H_Eotaxin3: BioMAP Diversity Plus: 4H Assay for Eotaxin 3 Biomarker Activity (AID 2283000).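 On outcome: CCL26 protein level quantified by ELISA in parallel with SRB cytotoxicity check.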 The note with it: primary human endothelial cells (HUVEC); actives raise or lower the signal. In outline: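 Human umbilical vein endothelial cells (BSK_4H system) dosed with test chemical; Eotaxin-3 (CCL26) measured by ELISA 24 h after dosing. Bidirectional curve fitting relative to DMSO negative control as baseline.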

Experiment [3] in a line: BSK_3C_Proliferation: Cell Proliferation Assessment in the BioMAP Diversity Plus: 3C Assay (AID 2283006). To be noted: primary human endothelial cells (HUVEC). In outline: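 HUVEC, sub-confluent; 48 h chemical exposure; 10% TCA fix, 0.1% SRB stain, A560 total protein. Gain or loss of signal fitted both directions vs DMSO control.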
The target of experiment [4] is Peroxisome proliferator-activated receptor gamma (Homo sapiens) (UniProt P37231). The experiment in a line: ATG_PPARg_TRANS: Attagene TRANS-FACTORIAL HepG2 Assay for human Peroxisome Proliferator-activated Receptor-gamma (PPARg) (AID 2283007; active means hit-call score of the fitted dose curve at least 0.9, where 1 is the maximum). In outline: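 Transient transfection of HepG2 with GAL4-UAS-driven reporter units; chemical dosing 24 h; total RNA → oligo(dT) RT → PCR with reporter primers → 6-FAM primer extension → HpaI digest 2 h 37 C → capillary electrophoresis. Positive direction vs DMSO.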
Sequence of Peroxisome proliferator-activated receptor gamma (Homo sapiens) (P37231 whole entry, looked up, the tested form may be a part): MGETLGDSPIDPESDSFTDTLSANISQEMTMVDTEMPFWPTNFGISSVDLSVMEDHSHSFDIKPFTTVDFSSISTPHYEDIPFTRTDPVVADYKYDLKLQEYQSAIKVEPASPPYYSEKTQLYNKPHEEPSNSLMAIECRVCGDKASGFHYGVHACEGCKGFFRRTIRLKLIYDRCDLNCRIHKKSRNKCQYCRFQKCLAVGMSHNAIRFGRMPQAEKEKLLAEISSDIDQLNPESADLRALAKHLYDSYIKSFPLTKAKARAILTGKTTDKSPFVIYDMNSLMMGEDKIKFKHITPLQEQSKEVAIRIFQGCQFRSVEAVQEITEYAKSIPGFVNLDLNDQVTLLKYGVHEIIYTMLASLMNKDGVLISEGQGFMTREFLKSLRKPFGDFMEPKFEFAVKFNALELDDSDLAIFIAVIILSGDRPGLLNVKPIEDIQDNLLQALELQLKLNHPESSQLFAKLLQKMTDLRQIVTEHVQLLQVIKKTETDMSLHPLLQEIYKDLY

Experiment [5] addresses human RAR-related Orphan Receptor gamma (RORg), RORC (gene 6097) (UniProt P51449). The experiment in a line: ATG_RORg_TRANS: Attagene TRANS-FACTORIAL HepG2 Assay for human RAR-related Orphan Receptor gamma (RORg) (AID 2283011; active means hit-call score of the fitted dose curve at least 0.9, where 1 is the maximum). In outline: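 Reporter transcripts from a transfected RORg-GAL4 chimera in HepG2 cells were quantified 24 h after dosing by RT-PCR, 6-FAM labelling, HpaI digestion and capillary electrophoresis; increases over DMSO baseline were fitted.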

The target of experiment [6] is Retinoic acid receptor RXR-alpha (Homo sapiens) (UniProt P19793). Description: ATG_RXRa_TRANS: Attagene TRANS-FACTORIAL HepG2 Assay for human Retinoid X Receptor alpha (RXRa) (AID 2283012; active means hit-call score of the fitted dose curve at least 0.9, where 1 is the maximum). In outline:
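Read-out: fluorescent reporter-transcript fragments quantified by capillary electrophoresis after RT-PCR. Transiently transfected HepG2 cells carrying GAL4-UAS reporters and NR-GAL4 chimeras were exposed to chemical for 24 h; activity scored as increase over DMSO.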

Experiment [7] addresses human Retinoid X Receptor beta (RXRb), RXRB (gene 6257) (UniProt P28702). The experiment in a line: ATG_RXRb_TRANS: Attagene TRANS-FACTORIAL HepG2 Assay for human Retinoid X Receptor beta (RXRb) (AID 2283013; active means hit-call score of the fitted dose curve at least 0.9, where 1 is the maximum). An outline of the steps:
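Read-out: reporter mRNA induction via RT-PCR plus capillary electrophoresis fluorescence, analysed as signal increase relative to DMSO. Cells were human HepG2, transiently transfected with GAL4-UAS reporter constructs and chimeric receptor-Gal4 fusions, dosed for 24 h.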

Experiment [8] has as its target human Thyroid Receptor alpha (THRa1), THRA (gene 7067) (UniProt P10827). The experiment in a line: ATG_THRa1_TRANS: Attagene TRANS-FACTORIAL HepG2 Assay for human Thyroid Receptor alpha (THRa1) (AID 2283014; active means hit-call score of the fitted dose curve at least 0.9, where 1 is the maximum). An outline of the steps:
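Transcripts from GAL4-UAS-driven reporters, measured after 24 h compound exposure by RT-PCR plus capillary electrophoresis of 6-FAM-labeled fragments, were fitted for gain of signal relative to DMSO. Cells: transiently transfected HepG2 expressing NR-Gal4 chimeras.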

Read-out in experiment [9]: E-selectin (Homo sapiens) (UniProt P16581)
The experiment in a line: BSK_3C_Eselectin: BioMAP Diversity Plus: 3C Assay for Eselectin Biomarker Activity (AID 2283015).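 On outcome: cell surface E-selectin protein quantified by ELISA 24 h after dosing.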 The note with it: primary human endothelial cells (HUVEC); actives raise or lower the signal. An outline of the steps:
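E-selectin ELISA readout, fitted bidirectionally relative to DMSO, taken 24 h post-dosing in HUVEC cultures of the 3C system. Overt cytotoxicity tracked with sulforhodamine B staining of parallel wells.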

Read-out in experiment [10]: Monocyte Chemoattractant Protein-1 (MCP1), CCL2 (gene 6347)
The experiment in a line: BSK_3C_MCP1: BioMAP Diversity Plus: 3C Assay for Monocyte Chemoattractant Protein-1 (MCP1) Biomarker Activity (AID 2283017). The note with it: primary human endothelial cells (HUVEC); actives raise or lower the signal. In outline:
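MCP-1 was measured by ELISA 24 h after dosing in primary HUVEC 3C cultures and fitted in both directions relative to DMSO; cytotoxicity was checked by SRB total-protein staining in parallel wells.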

Read-out in experiment [11]: Monocyte Chemoattractant Protein-1 (MCP1), CCL2 (gene 6347)
Description: BSK_4H_MCP1: BioMAP Diversity Plus: 4H Assay for Monocyte Chemoattractant Protein-1 (MCP1) Biomarker Activity (AID 2283018). To be noted: primary human endothelial cells (HUVEC); actives raise or lower the signal. In outline: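 HUVEC primary cells, 24 h post-dose, MCP-1 by ELISA. Gain or loss of signal fitted bidirectionally vs DMSO baseline. Cytotoxicity: SRB stain (0.1% after 10% TCA fixation), read 560 nm, parallel cultures.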

Read-out in experiment [12]: Human Leukocyte Antigen - DR isotype (HLADR), HLA-DRA (gene 3122)
Description: BSK_3C_HLADR: BioMAP Diversity Plus: 3C Assay for Human Leukocyte Antigen - DR isotype (HLADR) Biomarker Activity (AID 2283019).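 On outcome: ELISA of cell-surface HLA-DR on HUVEC 24 h after dosing.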 The note with it: primary human endothelial cells (HUVEC); actives raise or lower the signal. An outline of the steps: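 Bidirectional fitting against DMSO was applied to the HLA-DR ELISA signal from human umbilical vein endothelial cells, 24 h post-dose. Cytotoxicity came from parallel SRB total-protein staining; 3C proliferation was counted by SRB at 48 h.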

Read-out in experiment [13]: Intercellular Adhesion Molecule 1 (ICAM1), ICAM1 (gene 3383)
Description: BSK_3C_ICAM1: BioMAP Diversity Plus: 3C Assay for Intercellular Adhesion Molecule 1 (ICAM1) Biomarker Activity (AID 2283003). The note with it: primary human endothelial cells (HUVEC); actives raise or lower the signal. An outline of the steps:
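ELISA read-out of ICAM-1; HUVEC (primary human), 3C system, 24 h post-dosing; bidirectional fit vs DMSO baseline.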

In experiment [14] the target is human Retinoic Acid Receptor beta (RARb), RARB (gene 5915) (UniProt P10826). Description: ATG_RARb_TRANS: Attagene TRANS-FACTORIAL HepG2 Assay for human Retinoic Acid Receptor beta (AID 2283004; active means hit-call score of the fitted dose curve at least 0.9, where 1 is the maximum). In outline:
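Induction of reporter mRNA from a chimeric RARb-Gal4 construct was measured by RT-PCR, FAM labelling, HpaI digestion and capillary electrophoresis. Measurements followed 24 h compound treatment of transiently transfected human HepG2 liver cells, with DMSO as baseline.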

The target in experiment [15] is Retinoic acid receptor alpha (Homo sapiens) (UniProt P10276). The experiment in a line: ATG_RARa_TRANS: Attagene TRANS-FACTORIAL HepG2 Assay for human Retinoic Acid Receptor alpha (RARa) (AID 2283005; active means hit-call score of the fitted dose curve at least 0.9, where 1 is the maximum). An outline of the steps: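 HepG2 transiently transfected with multiplex GAL4-UAS reporter units including a human RARa–GAL4 chimera; 24 h compound exposure. Reporter mRNA quantified by RT-PCR, 6-FAM labeling and capillary electrophoresis; gain of signal versus DMSO.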
Sequence of Retinoic acid receptor alpha (Homo sapiens) (P10276 whole entry, looked up, the tested form may be a part): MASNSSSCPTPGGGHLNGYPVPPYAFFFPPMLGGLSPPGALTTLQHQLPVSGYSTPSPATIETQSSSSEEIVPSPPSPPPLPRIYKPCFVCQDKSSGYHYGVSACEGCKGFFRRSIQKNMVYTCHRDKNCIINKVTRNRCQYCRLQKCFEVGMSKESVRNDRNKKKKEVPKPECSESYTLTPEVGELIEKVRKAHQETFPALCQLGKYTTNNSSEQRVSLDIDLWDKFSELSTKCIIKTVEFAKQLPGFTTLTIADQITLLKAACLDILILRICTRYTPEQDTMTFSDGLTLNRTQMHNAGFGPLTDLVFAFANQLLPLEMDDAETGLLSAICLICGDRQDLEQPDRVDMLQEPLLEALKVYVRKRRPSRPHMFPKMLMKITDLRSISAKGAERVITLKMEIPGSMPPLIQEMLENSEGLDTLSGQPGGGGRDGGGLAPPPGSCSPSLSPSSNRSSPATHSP

Experiment [16] has as its target Nuclear receptor subfamily 1 group I member 2 (Homo sapiens) (UniProt O75469). Description: ATG_PXR_TRANS: Attagene TRANS-FACTORIAL HepG2 Assay for human Pregnane X Receptor (PXR) (AID 2283008; active means hit-call score of the fitted dose curve at least 0.9, where 1 is the maximum). In outline: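 Multiplexed TRANS reporter panel in HepG2; this component tracks PXR-Gal4-driven reporter mRNA after 24 h dosing, measured by RT-PCR with capillary electrophoresis fluorescence, fitted against DMSO.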

Read-out in experiment [17]: Interleukin-1 alpha (IL1a), IL1A (gene 3552)
Description: BSK_BE3C_IL1a: BioMAP Diversity Plus: BE3C Assay for Interleukin-1 alpha (IL1a) Biomarker Activity (AID 2283016). To be noted: primary human bronchial epithelial cells; actives raise or lower the signal. An outline of the steps: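 ELISA read-out of IL-1a from human lung bronchial epithelial primary cells, 24 h post-dose. Gain or loss of signal fitted relative to DMSO negative control.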

The target of experiment [18] is human Retinoic Acid Receptor gamma (RARg), RARG (gene 5916) (UniProt P13631). The experiment in a line: ATG_RARg_TRANS: Attagene TRANS-FACTORIAL HepG2 Assay for human Retinoic Acid Receptor gamma (RARg) (AID 2283009; active means hit-call score of the fitted dose curve at least 0.9, where 1 is the maximum). An outline of the steps:
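Readout: reporter transcript levels via RT-PCR, 6-FAM primer-extension labelling, HpaI digestion and capillary electrophoresis. Cells: HepG2 carrying transfected RARg-GAL4 chimera plus UAS reporter set. Dosing 24 h; DMSO negative control.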

Experiment [19] addresses human Peroxisome Proliferator-activated Receptor delta (PPARd), PPARD (gene 5467) (UniProt Q03181). Description: ATG_PPARd_TRANS: Attagene TRANS-FACTORIAL HepG2 Assay for human Peroxisome Proliferator-activated Receptor delta (PPARd) (AID 2283002; active means hit-call score of the fitted dose curve at least 0.9, where 1 is the maximum). An outline of the steps:
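Read-out: reporter mRNA induction, quantified by fluorescent RT-PCR products resolved by capillary electrophoresis. Human HepG2 liver cells carried transiently transfected Gal4-UAS reporter constructs with chimeric NR-Gal4 fusions. Cells were dosed for 24 h; DMSO served as baseline.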

Records with an inconclusive call do not appear. Activity calls are given as the source filed them. How the source made its calls, unless noted: active means hit-call score of the fitted dose curve at least 0.9, where 1 is the maximum; inactive means score below 0.9.

A word on the AC50: it is the midpoint of the concentration-response curve, whichever way the signal moves.

Sequence of human Thyroid Receptor alpha (THRa1), THRA (gene 7067) (P10827 whole entry, looked up, the tested form may be a part): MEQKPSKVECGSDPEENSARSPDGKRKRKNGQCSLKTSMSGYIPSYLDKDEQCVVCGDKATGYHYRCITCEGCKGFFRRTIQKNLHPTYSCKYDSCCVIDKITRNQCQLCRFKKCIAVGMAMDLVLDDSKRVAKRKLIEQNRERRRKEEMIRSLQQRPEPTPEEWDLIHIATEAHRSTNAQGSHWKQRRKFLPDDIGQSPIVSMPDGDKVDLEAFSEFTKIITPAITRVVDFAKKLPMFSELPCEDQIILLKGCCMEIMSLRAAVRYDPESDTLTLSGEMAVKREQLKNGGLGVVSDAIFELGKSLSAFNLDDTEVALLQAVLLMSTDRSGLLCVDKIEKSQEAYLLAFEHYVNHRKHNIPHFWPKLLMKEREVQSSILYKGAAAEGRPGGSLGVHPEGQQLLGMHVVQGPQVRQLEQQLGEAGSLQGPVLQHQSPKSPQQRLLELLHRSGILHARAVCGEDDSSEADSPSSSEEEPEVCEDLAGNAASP
Sequence of Retinoic acid receptor RXR-alpha (Homo sapiens) (P19793 whole entry, looked up, the tested form may be a part): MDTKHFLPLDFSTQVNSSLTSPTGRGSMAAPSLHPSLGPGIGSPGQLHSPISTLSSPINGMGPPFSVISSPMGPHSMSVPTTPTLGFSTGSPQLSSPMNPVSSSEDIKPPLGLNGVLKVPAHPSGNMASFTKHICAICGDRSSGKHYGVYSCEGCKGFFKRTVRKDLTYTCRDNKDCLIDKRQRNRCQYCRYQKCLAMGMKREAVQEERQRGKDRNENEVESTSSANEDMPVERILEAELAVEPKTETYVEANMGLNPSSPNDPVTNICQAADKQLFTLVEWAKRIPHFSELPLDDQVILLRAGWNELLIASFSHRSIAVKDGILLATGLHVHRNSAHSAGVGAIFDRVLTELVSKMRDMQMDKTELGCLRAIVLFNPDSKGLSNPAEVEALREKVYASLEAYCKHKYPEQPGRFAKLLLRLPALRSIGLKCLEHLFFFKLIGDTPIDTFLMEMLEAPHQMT
Sequence of human Retinoic Acid Receptor gamma (RARg), RARG (gene 5916) (P13631 whole entry, looked up, the tested form may be a part): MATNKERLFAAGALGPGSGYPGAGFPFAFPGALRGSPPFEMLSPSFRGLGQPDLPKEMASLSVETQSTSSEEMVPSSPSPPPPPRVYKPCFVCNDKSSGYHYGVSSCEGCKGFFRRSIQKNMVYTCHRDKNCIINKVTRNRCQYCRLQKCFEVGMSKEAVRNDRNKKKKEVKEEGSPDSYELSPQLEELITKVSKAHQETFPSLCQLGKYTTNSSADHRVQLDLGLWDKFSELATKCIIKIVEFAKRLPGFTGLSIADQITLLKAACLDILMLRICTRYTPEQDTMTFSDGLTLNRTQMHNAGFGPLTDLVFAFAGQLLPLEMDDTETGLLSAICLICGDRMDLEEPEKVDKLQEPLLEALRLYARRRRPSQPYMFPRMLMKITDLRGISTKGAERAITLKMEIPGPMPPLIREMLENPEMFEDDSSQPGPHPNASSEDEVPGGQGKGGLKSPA
Sequence of human RAR-related Orphan Receptor gamma (RORg), RORC (gene 6097) (P51449 whole entry, looked up, the tested form may be a part): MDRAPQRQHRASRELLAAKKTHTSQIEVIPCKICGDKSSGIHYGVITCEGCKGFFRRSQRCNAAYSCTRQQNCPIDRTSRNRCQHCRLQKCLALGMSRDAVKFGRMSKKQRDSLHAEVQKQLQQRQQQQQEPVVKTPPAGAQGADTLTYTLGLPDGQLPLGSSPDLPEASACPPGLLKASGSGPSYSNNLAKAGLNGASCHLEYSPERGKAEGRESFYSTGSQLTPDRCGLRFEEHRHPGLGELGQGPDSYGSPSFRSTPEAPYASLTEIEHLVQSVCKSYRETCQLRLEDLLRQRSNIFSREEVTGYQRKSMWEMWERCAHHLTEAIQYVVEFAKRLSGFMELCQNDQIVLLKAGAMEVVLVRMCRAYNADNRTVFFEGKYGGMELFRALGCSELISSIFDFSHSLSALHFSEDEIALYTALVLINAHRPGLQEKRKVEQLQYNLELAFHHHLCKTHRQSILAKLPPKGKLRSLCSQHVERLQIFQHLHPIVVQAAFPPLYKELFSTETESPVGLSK
Sequence of human Retinoic Acid Receptor beta (RARb), RARB (gene 5915) (P10826 whole entry, looked up, the tested form may be a part): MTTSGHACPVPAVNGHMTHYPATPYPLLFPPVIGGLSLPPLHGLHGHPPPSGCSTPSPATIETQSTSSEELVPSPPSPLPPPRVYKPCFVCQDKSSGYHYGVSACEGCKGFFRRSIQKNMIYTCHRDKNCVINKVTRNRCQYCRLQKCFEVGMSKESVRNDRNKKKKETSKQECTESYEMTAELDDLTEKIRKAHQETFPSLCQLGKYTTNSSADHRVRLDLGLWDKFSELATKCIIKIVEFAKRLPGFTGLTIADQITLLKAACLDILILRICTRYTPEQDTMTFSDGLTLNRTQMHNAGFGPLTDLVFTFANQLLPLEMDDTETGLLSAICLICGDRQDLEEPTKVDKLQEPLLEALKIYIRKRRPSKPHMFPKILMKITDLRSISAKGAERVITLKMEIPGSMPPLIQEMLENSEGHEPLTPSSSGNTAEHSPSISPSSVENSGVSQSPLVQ
Sequence of Nuclear receptor subfamily 1 group I member 2 (Homo sapiens) (O75469 whole entry, looked up, the tested form may be a part): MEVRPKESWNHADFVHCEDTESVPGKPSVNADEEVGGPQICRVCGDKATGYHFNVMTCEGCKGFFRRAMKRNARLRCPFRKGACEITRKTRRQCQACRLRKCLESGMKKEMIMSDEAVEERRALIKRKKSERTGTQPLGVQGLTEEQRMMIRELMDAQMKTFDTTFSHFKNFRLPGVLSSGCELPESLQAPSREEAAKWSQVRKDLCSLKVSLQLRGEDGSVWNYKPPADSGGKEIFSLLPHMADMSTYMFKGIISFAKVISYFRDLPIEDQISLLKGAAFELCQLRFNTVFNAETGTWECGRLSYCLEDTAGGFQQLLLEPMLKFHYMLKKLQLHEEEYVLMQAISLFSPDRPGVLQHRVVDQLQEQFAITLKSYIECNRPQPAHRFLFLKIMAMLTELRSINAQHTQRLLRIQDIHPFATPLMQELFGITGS
Sequence of E-selectin (Homo sapiens) (P16581 whole entry, looked up): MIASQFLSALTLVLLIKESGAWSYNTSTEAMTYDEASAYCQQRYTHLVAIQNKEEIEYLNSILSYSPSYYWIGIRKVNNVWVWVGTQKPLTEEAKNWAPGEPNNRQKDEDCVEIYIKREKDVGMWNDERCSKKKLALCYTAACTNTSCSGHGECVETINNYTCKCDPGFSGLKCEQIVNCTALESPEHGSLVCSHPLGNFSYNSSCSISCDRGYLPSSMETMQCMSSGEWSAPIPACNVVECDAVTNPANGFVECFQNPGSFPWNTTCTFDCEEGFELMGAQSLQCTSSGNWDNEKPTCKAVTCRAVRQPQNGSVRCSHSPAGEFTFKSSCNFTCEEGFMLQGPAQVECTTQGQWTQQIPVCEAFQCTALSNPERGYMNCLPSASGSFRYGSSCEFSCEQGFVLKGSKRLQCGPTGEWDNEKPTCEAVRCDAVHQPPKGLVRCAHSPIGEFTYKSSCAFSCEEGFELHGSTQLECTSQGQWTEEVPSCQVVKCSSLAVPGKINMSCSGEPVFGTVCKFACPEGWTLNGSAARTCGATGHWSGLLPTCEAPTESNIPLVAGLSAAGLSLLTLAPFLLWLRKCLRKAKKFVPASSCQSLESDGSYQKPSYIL
Sequence of human Retinoid X Receptor beta (RXRb), RXRB (gene 6257) (P28702 whole entry, looked up, the tested form may be a part): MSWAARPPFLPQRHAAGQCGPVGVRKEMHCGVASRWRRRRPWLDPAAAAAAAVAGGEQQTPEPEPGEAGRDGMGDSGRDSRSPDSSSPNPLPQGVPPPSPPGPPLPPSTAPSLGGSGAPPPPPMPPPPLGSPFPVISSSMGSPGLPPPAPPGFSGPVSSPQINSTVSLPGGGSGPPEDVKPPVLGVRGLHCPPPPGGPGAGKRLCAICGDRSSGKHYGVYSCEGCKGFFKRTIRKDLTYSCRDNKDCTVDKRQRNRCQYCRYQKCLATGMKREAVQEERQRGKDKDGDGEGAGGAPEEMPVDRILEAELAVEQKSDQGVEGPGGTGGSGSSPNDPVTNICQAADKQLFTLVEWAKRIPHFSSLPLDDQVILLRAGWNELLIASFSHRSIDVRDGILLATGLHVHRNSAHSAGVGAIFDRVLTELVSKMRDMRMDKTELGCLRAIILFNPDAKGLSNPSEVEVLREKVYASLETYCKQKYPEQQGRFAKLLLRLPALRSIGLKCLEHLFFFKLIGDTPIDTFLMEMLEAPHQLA

On to `COP(=O)(NC(C)=O)SC` (stereo not given), for which the outcome in experiment [1], in experiment [2], in experiment [3], in experiment [4], in [5] and in experiment [6] was inactive. For the same compound, the compound was called inactive in experiment [7], in [8], in experiment [9], in [10], in experiment [11] and in experiment [12].

Turning to `CCOP(=O)(SC(C)CC)N1CCSC1=O` (stereo not given), the result in experiment [1], in experiment [2], in experiment [13], in experiment [14], in experiment [15] and in experiment [3] was inactive. Also, the compound was classed as inactive in experiment [4], in experiment [16], in experiment [9], in experiment [10], in experiment [11] and in experiment [12].

In the case of `C#CC(C)(C)NC(=O)c1cc(Cl)cc(Cl)c1`, the result in [1], in experiment [2], in experiment [13], in experiment [15], in [3] and in experiment [5] was inactive. Also, the call in experiment [6], in experiment [7], in [8], in experiment [9], in experiment [17] and in experiment [10] was inactive. Further, in experiment [11], the result was inactive. Besides, the results for the AC50 in experiment [16] and in [12] were 30.9 µM (active) and 19.1 µM (active), respectively.

As to `CC(=NC#N)N(C)Cc1ccc(Cl)nc1`, the outcome in experiment [1], in experiment [2], in [15], in experiment [3], in experiment [4] and in experiment [16] was inactive. In addition, the compound was classed as inactive in experiment [18], in [5], in experiment [6], in [7], in experiment [9] and in experiment [10]. Also, the result in experiment [11] and in [12] was inactive.

`CCC(=O)Nc1ccc(Cl)c(Cl)c1`: the outcome in experiment [1], in experiment [2], in [13], in experiment [14], in experiment [15] and in experiment [3] was inactive. Also, the result in [4], in experiment [16], in [5], in experiment [6], in experiment [7] and in experiment [9] was inactive. The result in experiment [10] and in [11] was inactive. Also, in experiment [12], the AC50 was 6.03 µM (active).

Turning to `Cc1nn(-c2cc(NS(C)(=O)=O)c(Cl)cc2Cl)c(=O)n1C(F)F`, the result in experiment [1], in experiment [2], in [19], in experiment [3], in experiment [5] and in experiment [6] was inactive. Also, the call in [8], in [9], in experiment [10], in experiment [11] and in [12] was inactive. The AC50 in [4] was 28 µM (active); in experiment [16], 28.9 µM (active).

Take `CSc1nnc(C(C)(C)C)c(=O)n1N`: the result in [1], in [2], in experiment [14], in experiment [15], in experiment [3] and in [18] was inactive. Moreover, the result in experiment [6], in experiment [7], in [8], in experiment [9], in experiment [10] and in experiment [11] was inactive.

For the compound `COP(=O)(OC)SCn1c(=O)oc2cc(Cl)cnc21`, the outcome in experiment [1], in experiment [13], in [3], in experiment [16], in experiment [5] and in [6] was inactive. The outcome in [7], in experiment [8], in experiment [17], in experiment [10] and in [11] was inactive. The AC50 was 36.9 µM (active) in experiment [2], 14.7 µM (active) in experiment [4], 20 µM (active) in experiment [9] and 25.1 µM (active) in experiment [12].

Take `C[N+]1(C)CCCCC1`: the outcome in experiment [1], in [2], in [13], in [14], in experiment [15] and in experiment [3] was inactive. The call in [4], in [16], in experiment [18], in experiment [5], in experiment [6] and in [7] was inactive. For the same compound, the call in [8], in experiment [9], in experiment [10], in [11] and in experiment [12] was inactive.

The record behind these values is PubChem BioAssay (EPA / NIEHS).
